Source: ChEMBL document CHEMBL2218924, “A broad activity screen in support of a chemogenomic map for kinase signalling research and drug discovery” (Biochem J, 2013)

Key:
[1] = biological target: Tyrosine-protein kinase Lck (Homo sapiens) (UniProt P06239); conditions: at 10 µM
[2] = biological target: Tyrosine-protein kinase Lck (Homo sapiens) (UniProt P06239); conditions: at 1 µM
[3] = biological target: Tyrosine-protein kinase Lck (Homo sapiens) (UniProt P06239); conditions: at 10 µM; remark: listed apart in the source
[4] = biological target: Tyrosine-protein kinase Lyn (Homo sapiens) (UniProt P07948); conditions: at 1 µM
Sequence of Tyrosine-protein kinase Lyn (Homo sapiens) (P07948 2-512 limits assumed): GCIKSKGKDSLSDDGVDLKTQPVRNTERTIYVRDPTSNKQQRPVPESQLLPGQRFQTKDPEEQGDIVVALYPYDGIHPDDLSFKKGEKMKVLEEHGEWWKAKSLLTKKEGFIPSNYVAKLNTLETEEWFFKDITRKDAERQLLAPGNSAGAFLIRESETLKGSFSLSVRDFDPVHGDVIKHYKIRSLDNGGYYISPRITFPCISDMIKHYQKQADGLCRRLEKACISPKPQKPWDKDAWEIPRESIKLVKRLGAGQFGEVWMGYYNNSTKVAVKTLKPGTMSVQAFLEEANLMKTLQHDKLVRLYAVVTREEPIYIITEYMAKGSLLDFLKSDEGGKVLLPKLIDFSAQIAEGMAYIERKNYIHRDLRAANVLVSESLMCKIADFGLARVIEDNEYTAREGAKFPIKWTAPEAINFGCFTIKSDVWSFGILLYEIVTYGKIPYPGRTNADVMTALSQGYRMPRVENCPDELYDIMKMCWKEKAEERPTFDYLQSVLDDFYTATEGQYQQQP

[5] = biological target: Tyrosine-protein kinase Lyn (Homo sapiens) (UniProt P07948); conditions: at 10 µM
[6] = biological target: Mitogen-activated protein kinase 3 (Homo sapiens) (UniProt P27361); conditions: at 1 µM
Sequence of Mitogen-activated protein kinase 3 (Homo sapiens) (P27361 whole entry): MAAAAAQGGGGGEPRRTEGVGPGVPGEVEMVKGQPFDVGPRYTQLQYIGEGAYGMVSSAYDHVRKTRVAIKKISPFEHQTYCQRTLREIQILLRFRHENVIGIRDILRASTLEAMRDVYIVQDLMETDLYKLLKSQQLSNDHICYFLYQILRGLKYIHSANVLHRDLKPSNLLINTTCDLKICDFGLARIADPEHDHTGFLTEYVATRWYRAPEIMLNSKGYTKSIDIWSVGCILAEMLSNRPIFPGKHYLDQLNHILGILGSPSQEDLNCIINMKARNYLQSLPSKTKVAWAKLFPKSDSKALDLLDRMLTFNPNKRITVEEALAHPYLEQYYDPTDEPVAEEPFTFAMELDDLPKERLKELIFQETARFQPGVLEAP

[7] = biological target: Mitogen-activated protein kinase 3 (Homo sapiens) (UniProt P27361); conditions: at 10 µM
[8] = biological target: Mitogen-activated protein kinase 1 (Homo sapiens) (UniProt P28482); conditions: at 1 µM
Sequence of Mitogen-activated protein kinase 1 (Homo sapiens) (P28482 whole entry): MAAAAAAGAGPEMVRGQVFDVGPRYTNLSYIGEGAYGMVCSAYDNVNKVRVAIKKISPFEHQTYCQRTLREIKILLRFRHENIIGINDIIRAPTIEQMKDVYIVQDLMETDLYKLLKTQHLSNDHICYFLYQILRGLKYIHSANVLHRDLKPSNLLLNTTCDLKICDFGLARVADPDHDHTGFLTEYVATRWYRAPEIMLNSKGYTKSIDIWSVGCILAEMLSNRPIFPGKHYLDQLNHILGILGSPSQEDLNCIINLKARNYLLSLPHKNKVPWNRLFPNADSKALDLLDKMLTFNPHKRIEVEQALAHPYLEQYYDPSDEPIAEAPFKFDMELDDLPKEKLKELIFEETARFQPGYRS

[9] = biological target: Mitogen-activated protein kinase 1 (Homo sapiens) (UniProt P28482); conditions: at 10 µM
[10] = biological target: MAP kinase-activated protein kinase 2 (Homo sapiens) (UniProt P49137); conditions: at 1 µM
Sequence of MAP kinase-activated protein kinase 2 (Homo sapiens) (P49137 whole entry, looked up): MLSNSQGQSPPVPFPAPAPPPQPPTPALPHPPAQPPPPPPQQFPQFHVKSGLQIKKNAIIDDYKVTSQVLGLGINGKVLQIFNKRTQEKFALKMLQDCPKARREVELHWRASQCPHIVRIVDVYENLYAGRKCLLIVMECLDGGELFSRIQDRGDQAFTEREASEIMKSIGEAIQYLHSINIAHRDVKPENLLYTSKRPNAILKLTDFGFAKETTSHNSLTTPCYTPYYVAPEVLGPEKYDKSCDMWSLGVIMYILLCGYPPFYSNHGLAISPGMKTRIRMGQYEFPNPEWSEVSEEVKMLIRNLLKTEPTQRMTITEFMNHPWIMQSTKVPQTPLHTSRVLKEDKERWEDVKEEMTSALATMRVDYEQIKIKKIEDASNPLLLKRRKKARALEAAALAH

Sequence of Tyrosine-protein kinase Lck (Homo sapiens) (P06239 2-509 limits assumed): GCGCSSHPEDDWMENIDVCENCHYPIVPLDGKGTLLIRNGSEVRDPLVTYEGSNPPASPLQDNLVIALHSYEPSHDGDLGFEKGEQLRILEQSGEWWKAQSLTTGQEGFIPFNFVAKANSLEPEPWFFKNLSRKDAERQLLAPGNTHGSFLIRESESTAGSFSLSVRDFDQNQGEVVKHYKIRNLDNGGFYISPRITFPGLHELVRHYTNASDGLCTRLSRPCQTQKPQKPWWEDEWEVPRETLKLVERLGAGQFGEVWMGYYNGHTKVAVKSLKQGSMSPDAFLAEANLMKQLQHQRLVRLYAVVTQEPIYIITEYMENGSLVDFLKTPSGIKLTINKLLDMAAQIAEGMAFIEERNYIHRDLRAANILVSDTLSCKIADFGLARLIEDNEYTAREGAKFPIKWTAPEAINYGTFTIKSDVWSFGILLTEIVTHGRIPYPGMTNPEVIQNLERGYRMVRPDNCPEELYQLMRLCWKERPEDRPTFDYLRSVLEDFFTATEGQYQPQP

CC(C)n1cnc2c(NCc3ccccc3)nc(NCCCO)nc21
residual activity [1]: 70%
residual activity [2]: 87%
residual activity [3]: 86%
residual activity [4]: 53%
residual activity [5]: 38%
residual activity [6]: 87%
residual activity [7]: 92%
residual activity [8]: 100%
residual activity [9]: 90%
residual activity [10]: 72%

c1ccc(-c2n[nH]cc2-c2ccnc3ccccc23)nc1
residual activity [1]: 71%
residual activity [2]: 91%
residual activity [3]: 66%
residual activity [4]: 90%
residual activity [5]: 24%
residual activity [6]: 88%
residual activity [7]: 83%
residual activity [8]: 96%
residual activity [9]: 109%
residual activity [10]: 101%

Cc1nc(-c2ccccc2)c(-c2ccncc2)o1
residual activity [1]: 59%
residual activity [2]: 45%
residual activity [3]: 42%
residual activity [4]: 0%
residual activity [5]: 0%
residual activity [6]: 116%
residual activity [7]: 97%
residual activity [8]: 118%
residual activity [9]: 100%
residual activity [10]: 95%

COc1cc2ncnc(Nc3ccc(O)c(Br)c3)c2cc1OC
residual activity [1]: 7%
residual activity [2]: 21%
residual activity [3]: 10%
residual activity [4]: 7%
residual activity [5]: -2%
residual activity [6]: 68%
residual activity [7]: 45%
residual activity [8]: 98%
residual activity [9]: 75%
residual activity [10]: 106%

O=[N+]([O-])c1ccc(-c2nc(-c3ccc(F)cc3)c(-c3ccncc3)[nH]2)cc1
residual activity [1]: 86%
residual activity [2]: 92%
residual activity [3]: 82%
residual activity [4]: 75%
residual activity [5]: 23%
residual activity [6]: 85%
residual activity [7]: 72%
residual activity [8]: 113%
residual activity [9]: 109%
residual activity [10]: 92%

Cc1cc2ncc(-c3ccccc3)nc2cc1C
residual activity [1]: 97%
residual activity [2]: 91%
residual activity [3]: 101%
residual activity [4]: 74%
residual activity [5]: 75%
residual activity [6]: 87%
residual activity [7]: 86%
residual activity [8]: 100%
residual activity [9]: 100%

O=C1NC(=O)c2cc(Nc3ccc(F)cc3)c(Nc3ccc(F)cc3)cc21
residual activity [1]: 26%
residual activity [2]: 77%
residual activity [3]: 44%
residual activity [4]: 35%
residual activity [5]: 7%
residual activity [6]: 79%
residual activity [7]: 57%
residual activity [8]: 103%
residual activity [9]: 99%
residual activity [10]: 90%

O=C(Nc1cccc(Nc2cc(Nc3cccc(C(F)(F)F)c3)ncn2)c1)C1CC1
residual activity [1]: 29%
residual activity [2]: 85%
residual activity [3]: 81%
residual activity [4]: 62%
residual activity [5]: 18%
residual activity [6]: 96%
residual activity [7]: 85%
residual activity [8]: 102%
residual activity [9]: 103%
residual activity [10]: 89%

COc1cccc(-c2cc(=O)c3ccccc3o2)c1N
residual activity [1]: 85%
residual activity [2]: 103%
residual activity [3]: 93%
residual activity [4]: 93%
residual activity [5]: 80%
residual activity [6]: 106%
residual activity [7]: 90%
residual activity [8]: 114%
residual activity [9]: 96%
residual activity [10]: 99%

Oc1n[nH]c2nnc(-c3c(-c4ccccc4)nn4ccccc34)cc12
residual activity [1]: 82%
residual activity [2]: 90%
residual activity [3]: 71%
residual activity [4]: 71%
residual activity [5]: 68%
residual activity [6]: 92%
residual activity [7]: 93%
residual activity [8]: 101%
residual activity [9]: 105%
residual activity [10]: 82%

O=C(O)c1ccc2c3c1cccc3c(=O)n1c3ccccc3nc21
residual activity [1]: 109%
residual activity [2]: 95%
residual activity [3]: 79%
residual activity [4]: 96%
residual activity [5]: 87%
residual activity [6]: 117%
residual activity [7]: 77%
residual activity [8]: 123%
residual activity [9]: 96%
residual activity [10]: 86%

CC(C)n1cnc2/c(=N/c3cccc(Cl)c3)nc(NCCO)[nH]c21
residual activity [1]: 37%
residual activity [2]: 86%
residual activity [3]: 40%
residual activity [4]: 20%
residual activity [5]: 2%
residual activity [6]: 92%
residual activity [7]: 77%
residual activity [8]: 117%
residual activity [9]: 78%
residual activity [10]: 91%

COc1ccc(S(=O)(=O)N(CCO)c2ccccc2CN(C)C/C=C/c2ccc(Cl)cc2)cc1
residual activity [1]: 51%
residual activity [2]: 105%
residual activity [3]: 43%
residual activity [4]: 97%
residual activity [5]: 65%
residual activity [6]: 82%
residual activity [7]: 70%
residual activity [8]: 111%
residual activity [9]: 103%
residual activity [10]: 78%

Nc1ccc2ncnc(NCCc3ccc(Oc4ccccc4)cc3)c2c1
residual activity [1]: 45%
residual activity [2]: 83%
residual activity [3]: 20%
residual activity [4]: 24%
residual activity [5]: 11%
residual activity [6]: 122%
residual activity [7]: 74%
residual activity [8]: 104%
residual activity [9]: 86%
residual activity [10]: 70%

COc1ccc(C(=O)Nc2sc3c(c2C(N)=O)CCCC3)cc1OC
residual activity [1]: 103%
residual activity [2]: 88%
residual activity [3]: 84%
residual activity [4]: 69%
residual activity [5]: 46%
residual activity [6]: 97%
residual activity [7]: 86%
residual activity [8]: 111%
residual activity [9]: 109%
residual activity [10]: 70%

Oc1c2ccccc2c2c3c(cccc13)N=N2
residual activity [1]: 69%
residual activity [2]: 89%
residual activity [3]: 43%
residual activity [4]: 70%
residual activity [5]: 30%
residual activity [6]: 59%
residual activity [7]: 72%
residual activity [8]: 88%
residual activity [9]: 55%
residual activity [10]: 79%

COc1cc2ncnc(Nc3ccc(NC(=O)c4ccccc4)cc3)c2cc1OC
residual activity [1]: 17%
residual activity [2]: 30%
residual activity [3]: 9%
residual activity [4]: 32%
residual activity [5]: 6%
residual activity [6]: 88%
residual activity [7]: 83%
residual activity [8]: 103%
residual activity [9]: 103%
residual activity [10]: 108%

O=c1cc(-c2cccc3c2Sc2ccccc2S3)oc(N2CCOCC2)c1
residual activity [1]: 94%
residual activity [2]: 112%
residual activity [3]: 102%
residual activity [4]: 92%
residual activity [5]: 86%
residual activity [6]: 110%
residual activity [7]: 125%
residual activity [8]: 107%
residual activity [9]: 100%
residual activity [10]: 100%

CC(=O)O/N=C1\C(=C2\C(=O)Nc3cc(Br)ccc32)Nc2ccccc21
residual activity [1]: 13%
residual activity [2]: 63%
residual activity [3]: 26%
residual activity [4]: 12%
residual activity [5]: 4%
residual activity [6]: 98%
residual activity [7]: 102%
residual activity [8]: 105%
residual activity [9]: 93%
residual activity [10]: 87%

CO[C@H]1C[C@@H]2CC[C@@H](C)[C@@](O)(O2)C(=O)C(=O)N2CCCC[C@H]2C(=O)O[C@H]([C@H](C)C[C@@H]2CC[C@@H](O)[C@H](OC)C2)CC(=O)[C@H](C)/C=C(\C)[C@@H](O)[C@@H](OC)C(=O)[C@H](C)C[C@H](C)/C=C/C=C/C=C/1C
residual activity [1]: 80%
residual activity [2]: 102%
residual activity [3]: 124%
residual activity [4]: 86%
residual activity [5]: 131%
residual activity [6]: 83%
residual activity [7]: 116%
residual activity [8]: 102%
residual activity [9]: 101%
residual activity [10]: 86%

CC#CC(=O)Nc1cc2c(Nc3ccc(F)c(Cl)c3)ncnc2cn1
residual activity [1]: 71%
residual activity [2]: 97%
residual activity [3]: 84%
residual activity [4]: 78%
residual activity [5]: 51%
residual activity [6]: 100%
residual activity [7]: 88%
residual activity [8]: 101%
residual activity [9]: 103%
residual activity [10]: 89%

COc1cc2ncc(-c3ccccc3)nc2cc1OC
residual activity [1]: 75%
residual activity [2]: 86%
residual activity [3]: 80%
residual activity [4]: 67%
residual activity [5]: 58%
residual activity [6]: 89%
residual activity [7]: 81%

Ic1cccc(CSc2nnc(-c3ccncc3)o2)c1
residual activity [1]: 66%
residual activity [2]: 82%
residual activity [3]: 87%
residual activity [4]: 63%
residual activity [5]: 47%
residual activity [6]: 82%
residual activity [7]: 82%
residual activity [8]: 111%
residual activity [9]: 83%
residual activity [10]: 77%

CCC(=O)Nc1ccc2ncnc(Nc3cccc(Br)c3)c2c1
residual activity [1]: 67%
residual activity [2]: 77%
residual activity [3]: 75%
residual activity [4]: 28%
residual activity [5]: 5%
residual activity [6]: 83%
residual activity [7]: 85%
residual activity [8]: 93%
residual activity [9]: 94%
residual activity [10]: 88%

Cc1ccc(S(=O)(=O)/C=C/C#N)cc1
residual activity [1]: 94%
residual activity [2]: 87%
residual activity [3]: 97%
residual activity [4]: 92%
residual activity [5]: 94%
residual activity [6]: 97%
residual activity [7]: 114%
residual activity [8]: 113%
residual activity [9]: 110%
residual activity [10]: 93%

Cn1cnc2cc3c(Nc4cccc(Br)c4)ncnc3cc21
residual activity [1]: 24%
residual activity [2]: 41%
residual activity [3]: 34%
residual activity [4]: 8%
residual activity [5]: 2%
residual activity [6]: 103%
residual activity [7]: 85%
residual activity [8]: 107%
residual activity [9]: 95%
residual activity [10]: 108%

COc1ccc(CNc2nc(N(CCO)CCO)nc3c2ncn3C(C)C)cc1
residual activity [1]: 77%
residual activity [2]: 104%
residual activity [3]: 79%
residual activity [4]: 74%
residual activity [5]: 78%
residual activity [6]: 91%
residual activity [7]: 87%
residual activity [8]: 123%
residual activity [9]: 87%
residual activity [10]: 96%

COc1ccc(OC)c2c(=S)c3ccccc3[nH]c12
residual activity [1]: 101%
residual activity [2]: 103%
residual activity [3]: 92%
residual activity [4]: 80%
residual activity [5]: 84%
residual activity [6]: 97%
residual activity [7]: 112%
residual activity [8]: 111%
residual activity [9]: 101%
residual activity [10]: 102%

Cc1nc2cc3nc(-c4cccs4)cnc3cc2n1C
residual activity [1]: 54%
residual activity [2]: 89%
residual activity [3]: 48%
residual activity [4]: 91%
residual activity [5]: 32%
residual activity [6]: 114%
residual activity [7]: 95%
residual activity [8]: 100%
residual activity [9]: 103%
residual activity [10]: 104%

Oc1ccc(-c2nc(-c3ccc(F)cc3)c(-c3ccncc3)[nH]2)cc1
residual activity [1]: 45%
residual activity [2]: 80%
residual activity [3]: 26%
residual activity [4]: 66%
residual activity [5]: 11%
residual activity [6]: 123%
residual activity [7]: 93%
residual activity [8]: 113%
residual activity [9]: 98%
residual activity [10]: 87%

O=C1Nc2cc(Br)ccc2/C1=C1/Nc2ccccc2/C1=N\O
residual activity [1]: 10%
residual activity [2]: 1%
residual activity [3]: 19%
residual activity [4]: 4%
residual activity [5]: 1%
residual activity [6]: 102%
residual activity [7]: 80%
residual activity [8]: 108%
residual activity [9]: 106%
residual activity [10]: 96%

CO[C@H]1[C@@H](OC)C[C@H](C)[C@@H](OC)C2=CC(=O)C=C(NC(=O)/C(C)=C/C=C/[C@H](OC)[C@@H](OC(N)=O)/C(C)=C/[C@@H]1C)C2=O
residual activity [1]: 86%
residual activity [2]: 93%
residual activity [3]: 85%
residual activity [4]: 85%
residual activity [5]: 57%
residual activity [6]: 88%
residual activity [7]: 89%
residual activity [8]: 105%
residual activity [9]: 97%
residual activity [10]: 101%

Cc1ccc(NC2=CC(=O)c3sc(C)nc3C2=O)cc1
residual activity [1]: 80%
residual activity [2]: 92%
residual activity [3]: 98%
residual activity [4]: 80%
residual activity [5]: 71%
residual activity [6]: 102%
residual activity [7]: 120%
residual activity [8]: 108%
residual activity [9]: 106%
residual activity [10]: 85%
